# Inconclusive results are not listed. Entries that show only a call come without a potency. Activity calls are given as the source filed them. Calls come from the whole dose curve.
# Assay: cAMP Responsive Elements (CRE) small molecule agonists, cell-based qHTS assay (AID 1963590)
# Conditions: CRE-bla HEK293T, beta-lactamase FRET ratio, 3 h; series mostly up to 92.4 µM
# Description: U.S. Tox21 Program National Center for Advancing Translational Sciences [NCATS] Division of Preclinical Innovation [DPI] U.S. Environmental Protection Agency [EPA] National Institutes of Environmental Health Sciences [NIEHS] National Toxicology Program [NTP] U.S. Food and Drug Administration [FDA] Tox21 Assay Overview: CREB (cyclic-AMP Responsive Element Binding Protein) is a cellular transcription factor. It binds to certain DNA sequences called cAMP Responsive Elements (CRE) and regulates the transcription of the genes. […] This cell line can be used to find agonists/antagonists of the cyclic AMP signaling pathway. The activation of the report gene under culture conditions can be detected by fluorescence intensity. This cell line has been used to screen the Tox21 10K compound library to identify agonists that induce oxidative stress.
# Tox21 Assay Protocol Summary: CRE-bla Hek 293T cells were suspended in assay medium (DMEM containing 10% dialyzed FBS, 0.1 mM NEAA, 1 mM sodium pyruvate and 25 mM HEPES) and dispensed at 2,000 cells/5 uL /well into 1536-well black wall/clear bottom plates using a Multidrop Combi (ThermoFisher Scientific, Waltham, MA) dispenser. After the assay plates were incubated at 37 C/5% CO2 for 18 hrs, 23 nL of compounds dissolved in DMSO, positive controls or DMSO only was transferred to the assay plate by a pintool workstation (Kalypsys, San Diego, CA). After the plates were incubated at 37 C/5% CO2 for 3 hrs, 1 uL of LiveBLAzer B/G FRET substrate (Invitrogen, Carlsbad, CA) was added to each well using Bioraptr Flying Reagent Dispenser (FRD, Aurora Discovery, San Diego, CA). The plates were incubated at room temperature for 2 h.
row,SMILES,Potency
1,CC(C)CCCCCCCOC(=O)c1ccccc1C(=O)OCCCCCCCC(C)C,inactive
2,Cc1c(COC(=O)[C@@H]2[C@H](/C=C(\Cl)C(F)(F)F)C2(C)C)cccc1-c1ccccc1,inactive
3,ClC(Cl)=C(Cl)Cl,inactive
4,N#Cc1c(Cl)cccc1Cl,inactive
5,COc1cc(CCN)cc(OC)c1OC,inactive
6,CC(C)(OO)c1ccccc1,inactive
7,ClSC(Cl)(Cl)Cl,inactive
8,O=C(c1ccccc1)C(Cl)Cl,inactive
9,O=C(CBr)Nc1ccc(Cl)cc1C(=O)c1ccccc1F,inactive
10,CNC(=O)CSP(=O)(OC)OC,inactive
11,Nc1ccc(Sc2ccc(N)cc2)cc1,inactive
12,COP(=O)(OC)O/C(=C/Cl)c1cc(Cl)c(Cl)cc1Cl,inactive
13,O=CCCl,inactive
14,CCOP(=O)(Sc1ccccc1)Sc1ccccc1,inactive
15,CN[C@@H](C)[C@H](O)c1ccccc1,inactive
16,C=C(Cl)CSC(=S)N(CC)CC,inactive
17,[O-][Cl+3]([O-])([O-])O,inactive
18,O=C(O)[C@H](O)[C@@H](O)C(=O)O,inactive
19,Fc1ccc(C2(Cn3cncn3)OC2c2ccccc2Cl)cc1 (stereo not given),inactive
20,O=C1Nc2ccc(Cl)cc2C(c2ccccc2)=NC1O (stereo not given),inactive

row,SMILES,Potency
1,O=[N+]([O-])C(Br)(CO)CO,inactive
2,N[C@@H](Cc1ccc(Oc2cc(I)c(O)c(I)c2)c(I)c1)C(=O)O,inactive
3,O=[N+]([O-])c1cccc2cccnc12,inactive
4,C[C@@H]1C[C@@H]([C@H](O)CC2CC(=O)NC(=O)C2)C(=O)[C@@H](C)C1,inactive
5,CN(C)CCc1c[nH]c2cccc(O)c12,inactive
6,CNC(=O)Oc1cc(C)c(SC)c(C)c1,inactive
7,CO/C=C(/C(=O)OC)c1ccccc1COc1cccc(C(F)(F)F)n1,inactive
8,Oc1cccc(Cl)c1Cl,inactive
9,NC1=NC(=O)C(c2ccccc2)O1 (stereo not given),inactive
10,CN(CCCC(O)c1cccnc1)N=O (stereo not given),inactive
11,CCN(C(C)=O)c1cccc(-c2ccnc3c(C#N)cnn23)c1,inactive
12,CC(C)=CC1C(C(=O)OC(C#N)c2cccc(Oc3ccccc3)c2)C1(C)C (stereo not given),inactive
13,CCOC(C(=O)OCCN(C)C)(c1ccccc1)c1ccccc1,inactive
14,Cc1cccc(Cc2cnc[nH]2)c1C,inactive
15,CC(C)[N+](=O)[O-],inactive
16,CCN1CCCC1CNC(=O)C(O)(c1ccccc1)c1ccccc1 (stereo not given),inactive
17,N#CN=C1SCCN1Cc1ccc(Cl)nc1,inactive
18,[Cl][Sb]([Cl])[Cl],inactive
19,CN1CCC(O)(c2ccc(F)cc2)C(C(=O)c2ccc(F)cc2)C1 (stereo not given),inactive
20,CN(C)C1CSSSC1,inactive

# Source: PubChem BioAssay (Tox21)
